# From PubChem BioAssay
# CHRM1 antagonist: blocks human M1 muscarinic receptor; inhibition, % at 3 µM; CHO-K1 hM1, Fluo-8 calcium fluorescence, ACh EC80 antagonist; 360,000 tested, 1.3% active; P11229;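 active = percent inhibition above its own plate's cutoff, namely the mean of that plate's compound wells plus 3 SD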;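 also: peak over basal fluorescence ratio during 140 s after agonist addition; 0% = ACh EC80 plus DMSO and 100% = DMSO alone without agonist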
# Target sequence (P11229 whole entry, looked up): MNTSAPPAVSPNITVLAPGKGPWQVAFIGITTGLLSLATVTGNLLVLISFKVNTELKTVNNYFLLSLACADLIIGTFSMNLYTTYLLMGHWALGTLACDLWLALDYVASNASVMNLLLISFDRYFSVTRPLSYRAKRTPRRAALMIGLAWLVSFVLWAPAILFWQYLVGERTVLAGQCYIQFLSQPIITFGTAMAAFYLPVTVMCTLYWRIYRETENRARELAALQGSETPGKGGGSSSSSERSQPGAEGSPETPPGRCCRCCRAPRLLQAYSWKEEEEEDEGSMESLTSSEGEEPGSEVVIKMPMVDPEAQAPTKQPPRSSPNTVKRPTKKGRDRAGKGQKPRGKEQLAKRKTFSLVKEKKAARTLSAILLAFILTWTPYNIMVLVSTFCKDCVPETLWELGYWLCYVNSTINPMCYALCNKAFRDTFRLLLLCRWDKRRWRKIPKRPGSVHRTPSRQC
# CHO-K1 Ca PAM: counter-screen for M1 PAMs: effect in parental CHO-K1 cells | ATP EC20, Fluo-8 calcium fluorescence; 0% at ATP EC20, 100% at ATP max | activation, % at 3 µM | 360,000 tested, 0.02% active;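 active = activation above the run cutoff, the mean activation of all test compounds plus 3 SD, cut at about 40% in these data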;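 also: peak over basal fluorescence ratio in a 140 s read after ATP addition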
# M1 ag: human M1 muscarinic receptor agonism; CHO-K1 hM1, Fluo-8 calcium fluorescence, agonist mode; 0% DMSO, 100% acetylcholine EC100; activation, % at 3 µM; 360,000 tested, 0.33% active; AID 588814;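 active = activation above the run's mean compound activation plus 3 SD, cut at about 16% in these data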;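 also: peak over basal fluorescence ratio within a 140 s kinetic read after compound addition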
# M1 PAM: positive allosteric modulators of human M1 muscarinic receptor; P11229; CHO-K1 hM1, Fluo-8 calcium fluorescence, ACh EC20; 0% = ACh EC20, 100% = maximal ACh; activation, % at 3 µM; 360,000 tested, 0.088% active; AID 588819; in the data active = activation above about 19%, passing the limit was not always enough
# CHO-K1 Ca ag: nonselective activator or artifact in parental CHO-K1 cells; Fluo-8 calcium fluorescence; scaled to maximal ATP response, vehicle zero; 360,000 tested, 0.48% active; activation, % at 3 µM; in the data active = activation above about 15%;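 also: untransfected CHO-K1 host cells lacking M1 receptor as counterscreen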
# CHO-K1 Ca antag: counter-screen for M1 antagonists: effect in parental CHO-K1 cells; ATP-induced calcium, Fluo-8 fluorescence; inhibition, % at 3 µM; 360,000 tested, 0.6% active; AID 602250;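 active = inhibition above a per-plate cutoff, the plate's mean sample inhibition plus 3 SD, cut at about 24% in these data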;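 also: 0% = DMSO plus EC80 ATP and 100% = DMSO alone without ATP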
# * hit, by the source's call; . = no result shown. Compounds with a hit are over-represented: about 2.3% of the library has one in this group of screens.
SMILES,CHRM1 antagonist,CHO-K1 Ca PAM,M1 ag,M1 PAM,CHO-K1 Ca ag,CHO-K1 Ca antag
Nc1c(C(=O)NCc2ccc3c(c2)OCO3)nnn1CC(=O)Nc1ccc(Br)cc1,3,11,-2,1,1,-2
CCNc1nc(Oc2ccc(=O)n(-c3ccccc3)n2)nc(N(C)C)n1,-11,19,-3,9,0,-8
COc1cccc(CN2CCN(C(c3ccccc3)c3ccccc3)CC2)c1O,91*,25,-8,-29,0,-13
CCC1=NN2C(=N)/C(=C/c3cc(C)n(Cc4ccccc4)c3C)C(=O)N=C2S1,-3,-13,20*,-19,20*,-5
Cc1cc([N+](=O)[O-])nn1CCCC(=O)Nc1c(C)n(C)n(-c2ccccc2)c1=O,31*,14,-4,-14,0,-11
O=C(Nc1ccc(S(=O)(=O)Nc2ncccn2)cc1)c1ccc(Br)o1,-4,13,-1,7,18*,1
COC(=O)C1CCN(C(=O)CN(C)Cc2ccc(C(C)(C)C)cc2)CC1,34*,7,-11,-25,0,4
CCC(C)Nc1nc2c(c(=O)n(C)c(=O)n2C)n1Cc1ccc(Cl)cc1 (stereo unspecified),-4,31,-3,3,1,-15
CC(C)=C[C@H]1C[C@H](C)[C@H]2CC[C@H](C)c3c(O[C@@H]4O[C@@H](C)[C@@H](O)[C@@H](O)[C@@H]4O)c(O)c(C)c1c32,-13,6,1,9,0,-2
CCOC(=O)[C@]12CCC=C1N(Cc1ccc(Cl)cc1Cl)C(=O)[C@H](CC(=O)N1CCC(c3ccccc3)CC1)C2,.,1,.,.,1,-14
O=C(O)c1ccccc1/C=N/NC(=O)C1CCCCC1,-27,-22,-1,8,0,9
CC[N+]1(C)CCC(=C2c3ccccc3CC(=O)c3sccc32)CC1 (stereo unspecified),98*,13,-6,-26,0,5
Cc1onc(-c2c(Cl)cccc2Cl)c1C(=O)NCCCN1CCOCC1,-4,17,-6,3,0,-10
CCCOC(=O)c1ccc(NC(=O)c2nc3nc(C)cc(C)n3n2)cc1,-1,-1,-4,2,2,-5
COc1ccc(N2C(=NC(=O)C3CCCCC3)SC3CS(=O)(=O)CC32)c(OC)c1 (stereo unspecified),-1,0,-2,-2,1,-8
C/C(=N/NC(=O)CNC(=O)c1ccccc1F)c1ccc2c(c1)CCCC2,2,-4,-10,7,0,0
Cc1cc(/C=C2/NC(=O)NC2=O)c(C)n1-c1ccccn1,-1,15,-3,8,0,11
COc1ccc(/C=C/C(=O)NNc2c(F)c(F)cc(F)c2F)cc1OC,7,-7,0,2,0,25*
Cc1ccc(C(C(=O)NCc2ccc(F)cc2)N(CCCO)C(=O)C2COc3ccccc3O2)o1 (stereo unspecified),9,-6,-3,-11,19*,18
COc1cc(NC(=S)N2CCN(C(c3ccccc3)c3ccccc3)CC2)cc(OC)c1,30*,3,-8,-23,0,-3
Cn1nc(C(C)(C)C)cc1C(=O)N1CCCC(c2cc(C(=O)NCc3ccccc3)no2)C1 (stereo unspecified),-6,3,-1,-3,6,7
COc1cc(/C=N/N2C(=O)CSC2=S)cc(Br)c1O,38*,-3,55*,-13,48*,19
CCc1ccc(N(CC(=O)NC(C)C)C(=O)CCC(=O)Nc2nccs2)cc1,-15,5,-2,5,1,-6
COc1ccc(-c2csc(C(O)c3ccc(OC)cc3)n2)cc1 (stereo unspecified),-3,-4,6,-2,10,-7
COc1ccc(Cc2nnc(SC(C)C(=O)Nc3ccc(F)cc3Cl)o2)cc1 (stereo unspecified),-14,9,-4,9,1,0
COc1ccc(S(=O)(=O)N2CCCCC2)cc1NC(=O)CN(Cc1ccco1)Cc1ccco1,44*,-2,7,-20,10,3
Cc1ccc2nc(SCC(=O)NCc3ccc4c(c3)OCO4)nc(=O)n2c1,3,-26,-4,4,8,26*
COc1ccc(-n2c(SCC(=O)N/N=C(\C)c3cccnc3)nc3ccccc3c2=O)cc1,-19,21,-3,11,1,-10
CCOC(=O)c1cnc(-n2nc(C)cc2C)nc1N1CC(C)OC(C)C1 (stereo unspecified),10,-6,-4,-5,0,24*
